# Results as given in PubChem BioAssay (Tox21).
# A number with no mark means an inactive call. Records with an inconclusive call do not appear. A call without a number means that no potency is given here. Active and inactive are the calls of the source. Unless noted, calls follow the shape of the dose curve; as a rule, active = well fitted curve in the direction sought with a large enough effect in the repeat runs; inconclusive = weak or mixed curves; inactive = no such curve, though single readings can be large; an effect the other way counts as inactive or inconclusive.
# Tests used:
# [1] = qHTS assay to identify small molecule antagonists of the estrogen related receptor (ERR) signaling pathway from Tox21 library - cell viability counter screen (AID 1224834); also: nearly all actives have a fitted effect of over 30% in size
# Summary of the method: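 Multiplexed viability counter screen in ERR cells: 17.5 h compound exposure at 37 C, CellTiter-Fluor added, 30 min at 37 C/5% CO2, fluorescence read.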
# [2] = biological target: Luciferin 4-monooxygenase (Photinus pyralis) (UniProt P08659); assay: qHTS assay to identify small molecule inhibitors of firefly luciferase (AID 1224835); also: nearly all actives have a fitted effect of over 25% in size; also: potency is read from the fitted curve at half-maximal effect
# Summary of the method: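 Inhibition of purified Photinus luciferase is measured by luminescence. Substrate levels (D-luciferin, ATP) sit at their KM values. Each compound is tested in a concentration series.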
# [3] = qHTS assay to identify small molecule agonists of the constitutive androstane receptor (CAR) signaling pathway - cell viability counter screen (AID 1224836); also: nearly all actives have a fitted effect of over 45% in size
# Summary of the method: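 23 h treatment, 37 C, 5% CO2. Cell line: HepG2 stably expressing hCAR with a CYP2B6-2.2kb construct. Co-treatment: PK11195, 0.75 uM final. Read-out: CellTiter-Fluor fluorescence intensity.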
# [4] = qHTS assay to identify small molecule antagonists of the constitutive androstane receptor (CAR) signaling pathway - cell viability counter screen (AID 1224837); also: nearly all actives have a fitted effect of over 45% in size
# Summary of the method: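 Read-out: CellTiter-Fluor fluorescence after 23 hr at 37 C/5% CO2. Cells: HepG2 double-stable for hCAR and CYP2B6-2.2kb. Compounds tested at 15 concentrations in the presence of CITCO, final concentration 50 nM.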
# [5] = qHTS assay to identify small molecule antagonists of the estrogen related receptor signaling pathway with the pleiotropic PPARgamma coactivator (PGC) from Tox21 10K library - cell viability counter screen (AID 1224840; active = well fitted cell-killing curve with a large enough effect in the repeat runs, not every such curve was filed as active; also: nearly all actives have a fitted effect of over 40% in size)
# Summary of the method: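 Fluorescence read-out of CellTiter-Fluor viability reagent, added after cells had been exposed to compound in DMSO for 17.5 h at 37 C; 30 min development at 37 C/5% CO2. Cells: PGC/ERR line, 2,000/well.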
# [6] = qHTS assay to identify small molecule antagonists of the estrogen related receptor signaling pathway with the pleiotropic PPARgamma coactivator (PGC) from Tox21 10K library (AID 1224841; call rule not given here; also: actives are mostly falling curves and most rising ones were filed inactive; nearly all actives have a fitted effect of over 50% in size; also: potency is read from the fitted curve at half-maximal effect)
# Summary of the method: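 Luminescence read-out (One-Glo luciferase reagent, 30 min at room temperature) from PGC/ERR cells exposed to DMSO-dissolved test compounds for 18 h at 37 C; cells, 2,000 per well, had been preincubated 6 h before compound transfer.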
# [7] = qHTS assay to identify small molecule agonists of the estrogen related receptor signaling pathway with the pleiotropic PPARgamma coactivator (PGC) from Tox21 10K library (AID 1224842); also: nearly all actives have a fitted effect of over 15% in size
# Summary of the method: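 Luminescence from One-Glo (30 min, room temperature) measured after PGC/ERR cells had 18 h at 37 C with pinned compound (23 nL in DMSO). Cells had been seeded at 2,000 per well and pre-incubated 6 h.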
# [8] = qHTS assay to identify small molecule agonists of the hypoxia (HIF-1) signaling pathway - cell viability counter screen (AID 1224844; calls by dose curve; also: nearly all actives have a fitted effect of over 50% in size)
# Summary of the method: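 CellTiter-Glo luminescence read-out, 30 min RT, taken in the same wells as the beta-lactamase HRE reporter assay; HRE-bla ME-180 cells, 0.5% dialyzed FBS, 17 hr compound treatment at 37C, 5% CO2.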
# [9] = qHTS assay to identify small molecule agonists of H2AX (AID 1224845; active = well fitted activation curve with a large enough effect in the signal ratio in the repeat runs, not every such curve was filed as active; the % refers to the signal ratio)
# Summary of the method: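 Phospho-H2AX Ser139 measured by HTRF (ex 320 nm; em 665 and 620 nm) after 24 hr antibody incubation. Compounds, 15 concentrations, 0.76% DMSO, were applied to CHO-K1 cells for 3hr at 37C before lysis.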
# [10] = qHTS assay to identify small molecule agonists of the hypoxia (HIF-1) signaling pathway (AID 1224846; active = well fitted activation curve with a large enough effect in the signal ratio in the repeat runs, not every such curve was filed as active; the % refers to the signal ratio)
# Summary of the method: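 Beta-lactamase FRET read-out (CCF4-AM substrate) from ME-180 cells carrying an HRE-driven bla reporter, after 17 hrs compound exposure at 37C/5% CO2. Cells were seeded at 2,000 per well in 0.5% dialyzed FBS medium and preincubated 5 hrs.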
# [11] = qHTS assay to identify small molecule agonists of H2AX - cell viability counter screen (AID 1224847; calls by dose curve; also: nearly all actives have a fitted effect of over 30% in size; also: potency is read from the fitted curve at half-maximal effect)
# Summary of the method: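 Compounds tested at 15 concentrations were incubated 3 hr at 37C with wild-type CHO-K1 cells; cellular ATP-based luminescence (CellTiter-Glo) indicated viability.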
# [12] = qHTS assay to identify small molecule antagonists of the estrogen related receptor (ERR) signaling pathway from Tox21 library (AID 1224848); also: nearly all actives have a fitted effect of over 50% in size; also: potency is read from the fitted curve at half-maximal effect
# Summary of the method: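 Luciferase luminescence (ONE-Glo, 30 min room temperature) was the read-out. Cells of the NTP-supplied ERR line, 2,000 per well, were given 6 h at 37 C before compound addition in DMSO and 18 h exposure at 37 C.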
# [13] = qHTS assay to identify small molecule agonists of the estrogen related receptor (ERR) signaling pathway from Tox21 library (AID 1224849; calls by dose curve; also: nearly all actives have a fitted effect of over 15% in size); settings: ERR reporter cell line, ONE-Glo luciferase, 18 h; at 92.4 µM (top of the series) unless noted
# Summary of the method: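 Luminescence readout (ONE-Glo, 30 min RT) after 18 h compound exposure at 37 C of NTP-supplied ERR reporter cells; cells were plated 6 h before compound addition by pin tool.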
# [14] = qHTS RealTime-Glo MT Cell Viability Assay in HepG2 cells - 24 hour (AID 1224867); also: nearly all actives have a fitted effect of over 50% in size
# Summary of the method: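 Tox21 10K library screened in qHTS format on HepG2 cells carrying RealTime-Glo reagents. Compounds were added after a 5 h preincubation, and the luminescent signal from continuous culture was measured repeatedly during 40 h treatment.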
# [15] = qHTS RealTime-Glo MT Cell Viability Assay in HEK293 cells - 32 hour (AID 1224868)
# Summary of the method: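 Luminescence generated by NanoLuc from substrate produced by living HEK293 cells served as the viability signal. Each value reflects the reading at its stated time point during continuous 40 h compound exposure at 37 C.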
# [16] = A CellTox Green Cytotoxicity Assay to monitor cytotoxicity in HEK293 cells - 0 hour (AID 1224869); also: nearly all actives have a fitted effect of over 50% in size; also: potency is read from the fitted curve at half-maximal effect
# Summary of the method: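 Read-out: fluorescence of a cell-impermeant cyanine dye staining DNA of dead cells, proportional to cytotoxicity. HEK293, 600 cells/well with reagent, compound (23 nL DMSO) added after 5 h; reads at 0, 8, 16, 24, 32, 40 h.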
# [17] = biological target: Nuclear receptor subfamily 1 group I member 3 (Homo sapiens) (UniProt Q14994); assay: qHTS assay to identify small molecule antagonists of the constitutive androstane receptor (CAR) signaling pathway (AID 1224838);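 also: HepG2 cells stably expressing hCAR with CYP2B6 luciferase reporter stimulated by CITCO; nearly all actives have a fitted effect of over 40% in size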
# Summary of the method: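 Read-out: ONE-Glo luciferase luminescence after 30 min at room temperature. HepG2-CYP2B6-hCAR double-stable cells, compounds in 15-point titration plus 50 nM CITCO final, 24 h at 37 C/5% CO2.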
# [18] = biological target: Nuclear receptor subfamily 1 group I member 3 (Homo sapiens) (UniProt Q14994); assay: qHTS assay to identify small molecule agonists of the constitutive androstane receptor (CAR) signaling pathway (AID 1224839);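 also: HepG2 cells stably carrying human CAR and a CYP2B6 luciferase reporter; nearly all actives have a fitted effect of over 15% in size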
# Summary of the method: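 Compounds tested at 15 concentrations on HepG2 cells stably harbouring hCAR and CYP2B6-2.2kb reporter constructs, co-treated with PK11195 (0.75 uM final), 24 h at 37 C; luminescent reporter signal quantified.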
# [19] = biological target: Thyrotropin receptor (Homo sapiens) (UniProt P16473); assay: qHTS assay to identify small molecule agonists of the thyroid stimulating hormone receptor (TSHR) signaling pathway (AID 1224843; calls by dose curve; also: nearly all actives have a fitted effect of over 45% in size)
# Summary of the method: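 Agonist activity read as cAMP rise via d2/cryptate HTRF competition, 1 h room-temperature detection, in HEK293 cells expressing TSHR. Fifteen-point titrations, each run in triplicate, with a 30 min room-temperature incubation beforehand.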
# Sequence of Luciferin 4-monooxygenase (Photinus pyralis) (P08659 whole entry, looked up): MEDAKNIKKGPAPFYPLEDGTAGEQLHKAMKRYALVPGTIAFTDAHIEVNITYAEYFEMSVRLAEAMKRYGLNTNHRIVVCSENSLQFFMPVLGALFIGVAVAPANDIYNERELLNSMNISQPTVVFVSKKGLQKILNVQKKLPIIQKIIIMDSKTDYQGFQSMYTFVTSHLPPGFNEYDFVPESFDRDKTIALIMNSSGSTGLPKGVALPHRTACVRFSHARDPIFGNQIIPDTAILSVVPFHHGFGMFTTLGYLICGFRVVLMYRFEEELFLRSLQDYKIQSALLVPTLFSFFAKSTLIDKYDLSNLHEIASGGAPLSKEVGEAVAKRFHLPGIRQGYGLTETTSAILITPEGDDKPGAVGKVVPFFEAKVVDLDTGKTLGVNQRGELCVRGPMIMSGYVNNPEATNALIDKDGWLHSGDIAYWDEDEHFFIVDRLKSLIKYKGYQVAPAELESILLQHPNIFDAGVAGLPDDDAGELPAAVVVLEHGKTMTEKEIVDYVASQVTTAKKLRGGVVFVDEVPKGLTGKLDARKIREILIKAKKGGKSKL
# Sequence of Nuclear receptor subfamily 1 group I member 3 (Homo sapiens) (Q14994 whole entry, looked up): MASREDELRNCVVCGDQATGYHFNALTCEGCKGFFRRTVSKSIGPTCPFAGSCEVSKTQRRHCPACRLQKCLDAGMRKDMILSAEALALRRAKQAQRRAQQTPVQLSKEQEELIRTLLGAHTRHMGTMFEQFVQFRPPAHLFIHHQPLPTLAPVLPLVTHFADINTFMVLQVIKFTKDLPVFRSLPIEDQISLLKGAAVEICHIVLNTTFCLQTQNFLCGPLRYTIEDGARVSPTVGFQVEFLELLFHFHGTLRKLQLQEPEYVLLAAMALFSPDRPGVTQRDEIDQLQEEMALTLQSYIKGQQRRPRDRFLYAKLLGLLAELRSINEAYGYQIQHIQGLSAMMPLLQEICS
# Sequence of Thyrotropin receptor (Homo sapiens) (P16473 whole entry, looked up): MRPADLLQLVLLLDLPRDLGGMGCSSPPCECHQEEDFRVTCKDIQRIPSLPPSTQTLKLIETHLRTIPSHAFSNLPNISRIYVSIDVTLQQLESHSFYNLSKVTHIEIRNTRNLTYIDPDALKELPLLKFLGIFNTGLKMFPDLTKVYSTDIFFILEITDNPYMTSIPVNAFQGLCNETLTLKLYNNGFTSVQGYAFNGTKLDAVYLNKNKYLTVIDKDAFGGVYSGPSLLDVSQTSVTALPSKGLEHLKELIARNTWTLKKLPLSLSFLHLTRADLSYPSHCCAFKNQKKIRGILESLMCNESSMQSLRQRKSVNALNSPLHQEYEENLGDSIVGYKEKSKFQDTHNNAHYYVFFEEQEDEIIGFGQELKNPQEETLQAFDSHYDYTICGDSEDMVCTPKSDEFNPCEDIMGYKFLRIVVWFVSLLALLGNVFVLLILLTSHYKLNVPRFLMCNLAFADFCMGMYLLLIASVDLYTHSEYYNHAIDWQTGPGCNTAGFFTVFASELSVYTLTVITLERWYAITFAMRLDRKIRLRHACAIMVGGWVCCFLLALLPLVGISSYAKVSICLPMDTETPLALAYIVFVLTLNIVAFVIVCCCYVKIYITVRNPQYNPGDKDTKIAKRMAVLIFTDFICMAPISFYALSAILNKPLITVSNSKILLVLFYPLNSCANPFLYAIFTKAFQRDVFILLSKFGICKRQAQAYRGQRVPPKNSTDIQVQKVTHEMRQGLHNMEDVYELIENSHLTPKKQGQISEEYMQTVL
Compound,Potency [1],Potency [2],outcome [3],outcome [4],outcome [5],Potency [6],Potency [7],Potency [8],outcome [9],outcome [10],Potency [11],Potency [12],"activity change, positive = activation [13]",outcome [14],Potency [15],Potency [16],Potency [17],Potency [18],outcome [19]
C1COCCO1,inactive,inactive,inactive,inactive,inactive,inactive,inactive,inactive,inactive,inactive,inactive,inactive,5.15%,inactive,inactive,inactive,–,–,–
CCCC(C)C(=O)O (centres undefined),inactive,inactive,inactive,inactive,–,52.3 µM (active),inactive,–,inactive,inactive,inactive,52.3 µM (active),-46.3%,inactive,–,inactive,inactive,inactive,inactive
CC(C)(O)c1ccccc1,inactive,inactive,inactive,inactive,–,inactive,inactive,inactive,inactive,inactive,–,inactive,–,–,inactive,inactive,inactive,inactive,–
C=CC(=O)N1CCOCC1,inactive,inactive,inactive,inactive,inactive,inactive,inactive,inactive,inactive,inactive,inactive,inactive,4.07%,inactive,–,inactive,inactive,–,inactive
CCCCCCCCCCCCI,inactive,56.7 µM (active),inactive,inactive,–,–,–,–,inactive,inactive,inactive,–,–,–,inactive,inactive,inactive,inactive,–
CNc1ncnc2nc[nH]c12,inactive,inactive,inactive,inactive,inactive,inactive,inactive,inactive,inactive,inactive,inactive,inactive,1.91%,inactive,–,inactive,–,–,inactive
CC(C=O)Cc1ccc(C(C)C)cc1 (centres undefined),inactive,inactive,inactive,inactive,–,–,–,inactive,inactive,inactive,inactive,–,–,inactive,inactive,inactive,inactive,inactive,inactive
CC(C)(C)OC(=O)N1C[C@@H](F)C[C@H]1C(=O)O,inactive,inactive,inactive,inactive,–,–,–,inactive,–,inactive,inactive,–,–,inactive,inactive,inactive,inactive,inactive,inactive
Nc1nc(F)nc2c1ncn2[C@@H]1O[C@H](CO)[C@@H](O)[C@@H]1O,inactive,inactive,inactive,inactive,inactive,–,–,–,inactive,inactive,inactive,–,–,inactive,inactive,inactive,–,inactive,inactive
C(=C(c1ccccc1)c1ccccc1)c1ccccc1,inactive,inactive,inactive,inactive,inactive,–,–,inactive,inactive,inactive,80 µM (active),–,–,inactive,inactive,inactive,inactive,–,–
NC(=O)c1c(Cl)cccc1Cl,inactive,inactive,inactive,inactive,inactive,inactive,inactive,–,–,inactive,inactive,inactive,-1.3%,inactive,inactive,inactive,–,inactive,inactive
O=Cc1ccccc1[N+](=O)[O-],inactive,inactive,inactive,inactive,inactive,inactive,inactive,–,inactive,inactive,–,inactive,2.11%,inactive,inactive,inactive,inactive,–,inactive
CC(=O)OC(C)(C)C,inactive,inactive,inactive,inactive,inactive,inactive,inactive,inactive,inactive,inactive,–,inactive,0.24%,inactive,–,inactive,–,–,–
C1=C\CC/C=C\CC/C=C\CC/1,inactive,inactive,inactive,inactive,–,inactive,inactive,–,inactive,inactive,inactive,inactive,2.93%,inactive,inactive,inactive,inactive,inactive,–
CN(C)N=Nc1ccccc1,inactive,inactive,inactive,inactive,inactive,inactive,inactive,–,inactive,inactive,inactive,inactive,9.49%,inactive,inactive,inactive,–,–,inactive
CCCCCCCCCCCCCCC,inactive,inactive,inactive,inactive,–,inactive,inactive,inactive,inactive,inactive,inactive,inactive,4.59%,inactive,–,inactive,inactive,inactive,inactive
Nc1ccn(C2CO[C@H](CO)O2)c(=O)n1 (some centres undefined),inactive,inactive,inactive,inactive,inactive,inactive,inactive,inactive,inactive,inactive,inactive,inactive,0.852% [at 42.5 µM],inactive,–,16.9 µM (active),–,–,inactive
